# Assay results reported in PubChem BioAssay (Tox21).
# Several values for one entry are separate records, joined by “and”; a condition that tells them apart may be missing. Identical values can stand only once. Results filed as inconclusive are left out. Some structures have more than one record in an assay (separate samples or runs), and their calls can disagree. Activity calls are given as the source filed them. Calls come from the whole dose curve; as a rule, active = well fitted cell-killing curve with a large enough effect in the repeat runs; inconclusive = weak or mixed curves; inactive = no such curve, though single readings can be large or run the other way.
# Assay: qHTS assay to identify small molecule agonists of the peroxisome proliferator-activated receptor delta (PPARd) signaling pathway - cell viability counter screen (AID 743211); note: nearly all actives have a fitted effect of over 55% in size
# Details: PPARd-bla HEK293H viability, CellTiter-Glo luminescence, 17 h; series mostly up to 62.6 µM; activity change, negative = cytotoxicity: at the top concentration
# In short: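 Viability of GeneBLAzer PPARd UAS-bla HEK293H cells was assessed after 17 h compound incubation at 37C, using CellTiter-Glo reagent added after the reporter read and luminescence recorded 30 min later.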
# % is set by controls: 0 for no effect and ±100 for the full control effect; potency is the fitted concentration of half-maximal effect.
Compound,"activity change, negative = cytotoxicity",Potency
COc1cc(/C=C/C(=O)O[C@H]2CC[C@]34C[C@]35CC[C@]3(C)[C@@H]([C@H](C)CCC=C(C)C)CC[C@@]3(C)[C@@H]5CC[C@H]4C2(C)C)ccc1O,3.01% (inactive),–
CCCCCCCCCCCCCCCC(=O)OC[C@H](O)[C@H]1OC(=O)C(O)=C1O,–,49 µM (active)
COC(=O)C1=C(C)NC(C)=C(C(=O)OCC(C)C)C1c1ccccc1[N+](=O)[O-] (stereo not given),–,21.9 µM (active) and inactive
O=[N+]([O-])c1ccccc1Nc1ccccc1,2.47% (inactive),–
CN(C)c1ccc(SC#N)cc1,-14.9% (inactive),–
CCCC1O[C@@H]2C[C@H]3[C@@H]4CCC5=CC(=O)C=C[C@]5(C)[C@H]4[C@@H](O)C[C@]3(C)[C@]2(C(=O)CO)O1 (stereo not given in full),7.75% (inactive),–
CCc1cc(Cc2cc(CC)c(N)c(CC)c2)cc(CC)c1N,–,54.9 µM (active)
CCCCCCCCCCC=O,1.51% [at 81.1 µM] (inactive),–
C1CCCC1,6.84% (inactive),–
Oc1ccc(Cl)cc1Sc1cc(Cl)ccc1O,–,19.5 µM (active) and 26.6 µM (active)
CC1=NC(C)OC1C (stereo not given),-0.173% (inactive),–
C=C(C)C(=O)OCC[N+](C)(C)C,-0.0635% (inactive),–
CCC(C)(C)C1CCCCC1OC(C)=O (stereo not given),-9.5% (inactive),–
Clc1ccc2nsnc2c1NC1=NCCN1,0.492% (inactive),–
CC(=O)OCC(C)OC(C)=O (stereo not given),-0.14% (inactive),–
CCCCCCCCS(=O)C(C)Cc1ccc2c(c1)OCO2 (stereo not given),–,50 µM (active)
Cc1cccc(S(=O)(=O)O)c1C,0.11% (inactive),–
On1ccccc1=S,–,0.385 µM (active)
C[C@H]1[C@H]2CC[C@H]3[C@@H]4CC=C5C[C@@H](N(C)C)CC[C@]5(C)[C@H]4CC[C@]23CN1C,-7.74% (inactive),–
CCN1/C(=C/C=C/c2sc3ccccc3[n+]2CC)Sc2ccccc21,–,14.6 µM (active)
